{
  "source": "PubChem BioAssay AID743395",
  "about": "(Broad Institute, 2014)",
  "note": "About 480 (40%) of roughly 1,200 compounds were called active. No rule for the calls is given here. The set was probably picked from earlier hits. These entries were drawn from the full list. Measured potencies and affinities stand elsewhere.",
  "data": [
    {"test": "viability loss in human hepatoma cells – cell-based, CellTiter-Glo luminescence, cherry-pick, set 2, cytotoxicity control, dose response (AID 743395);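 also: 0% = neutral control wells and -100% = positive control wells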", "conditions": "HepG2 viability, CellTiter-Glo ATP luminescence, 72 h; series mostly up to 26 µM; activity change, negative = cytotoxicity: at the top concentration", "values": [
      {"compound": "COc1ccccc1NS(=O)(=O)c1ccc(C)c(C(=O)Nc2cc(C)on2)c1", "activity change, negative = cytotoxicity": "-9.34% (inactive)"},
      {"compound": "COc1ccc(Cl)cc1C(=O)NNC(=O)CCNS(=O)(=O)c1ccccc1", "activity change, negative = cytotoxicity": "-24.7% (inactive)"},
      {"compound": "COC(=O)c1ccc(CS(=O)(=O)c2ccc(F)cc2)o1", "activity change, negative = cytotoxicity": "14.9% (inactive)"},
      {"compound": "Nc1[nH]nc2ncc3cc4ccccc4nc3c12", "activity change, negative = cytotoxicity": "-30.7% (inactive)"},
      {"compound": "Clc1cccc(-c2ccc(C=Nc3ccc(N4CCOCC4)cc3)o2)c1Cl", "activity change, negative = cytotoxicity": "-1.34% (inactive)"},
      {"compound": "O=C(CN1CCOc2ccccc21)NCc1ccc(Cl)cc1", "activity change, negative = cytotoxicity": "-14.9% (inactive)"},
      {"compound": "COC(=O)COc1cccc2c(=O)n(CC(=O)NCc3ccccc3)ccc12", "activity change, negative = cytotoxicity": "1.47% (inactive)"},
      {"compound": "O=C(N/N=C/c1cccs1)c1cccc(NC(=O)c2ccccc2Cl)c1", "activity change, negative = cytotoxicity": "-0.464% (inactive)"},
      {"compound": "O=C(c1ccc(S(=O)(=O)NCC2CCCO2)cc1)N1CCN(c2cccc(Cl)c2)CC1", "note": "(centres undefined)", "activity change, negative = cytotoxicity": "-9.2% (inactive)"},
      {"compound": "O=C(CSc1nc2nn(-c3ccccc3)c(=O)c-2c2n1CCCCC2)Nc1ccc(OC(F)F)cc1", "activity change, negative = cytotoxicity": "-13.5% (inactive)"},
      {"compound": "COc1cc(OC)c2c(-c3cccc(-c4ccc(OC)c(F)c4)c3)cc(=O)oc2c1", "activity change, negative = cytotoxicity": "-19.6% (inactive)"},
      {"compound": "COc1ccc(-c2c(C)cc3oc(=O)cc(-c4ccccc4)c3c2C)cc1OC", "activity change, negative = cytotoxicity": "-4.38% (inactive)"},
      {"compound": "COc1cc(OC)c2c(-c3cccc(-c4ccc(OC)c(OC)c4)c3)cc(=O)oc2c1", "activity change, negative = cytotoxicity": "15.8% (inactive)"},
      {"compound": "Cc1ccc(-c2cccc(-c3cc(=O)oc4ccc(C(C)(C)C)cc34)c2)cc1", "activity change, negative = cytotoxicity": "-10.4% (inactive)"},
      {"compound": "CN1C(=O)c2cccc3c(N)ccc(c23)C1=O", "activity change, negative = cytotoxicity": "-20.1% (inactive)"},
      {"compound": "CC1Cc2nc(SCC(=O)N3CCOCC3)n(-c3ccccc3)c(=O)c2S1", "note": "(centres undefined)", "activity change, negative = cytotoxicity": "-24% (inactive)"},
      {"compound": "COc1cc(/C=C(\\CC(=O)O)c2nc3ccccc3s2)ccc1OCC(=O)Nc1ccccc1F", "activity change, negative = cytotoxicity": "-10.9% (inactive)"},
      {"compound": "CC(C)(C)c1ccccc1NC(=O)CN1C(=O)NC2(CCCCCC2)C1=O", "activity change, negative = cytotoxicity": "-9.96% (inactive)"},
      {"compound": "CC(=O)Nc1ccc(-c2csc(NC(=O)CN3C(=O)NC4(CCCC4)C3=O)n2)cc1", "activity change, negative = cytotoxicity": "1.18% (inactive)"},
      {"compound": "O=C(NC1CCN(Cc2ccccc2)CC1)c1cc(S(=O)(=O)N2CCOCC2)ccc1Cl", "activity change, negative = cytotoxicity": "-4.42% (inactive)"},
      {"compound": "Cn1c(CC(=O)NN)c(Sc2ccccc2)c2ccccc21", "activity change, negative = cytotoxicity": "0.473% (inactive)"},
      {"compound": "CCCOc1cc(N(CC)CC)ccc1/C=C(/C#N)c1nc2ccc(C)cc2[nH]1", "activity change, negative = cytotoxicity": "-7.43% (inactive)"},
      {"compound": "COc1cc(/C=C(\\C#N)C(=O)c2c[nH]c3ccccc23)cc(OC)c1O", "activity change, negative = cytotoxicity": "12.3% (inactive)"},
      {"compound": "O=C(Nc1ccn(CCCNC2CCN(Cc3ccccc3)CC2)c(=O)n1)OCc1ccccc1", "activity change, negative = cytotoxicity": "-10.9% (inactive)"},
      {"compound": "Clc1ccc(N(CC2CO2)CC2CO2)cc1", "note": "(centres undefined)", "activity change, negative = cytotoxicity": "-9.93% (inactive)"},
      {"compound": "CC1=C(C(=O)N(C)C)CC(CC(=O)NCc2cccc3ccccc23)C(=O)N1CCCN1CCCC1=O", "note": "(centres undefined)", "activity change, negative = cytotoxicity": "-1.91% (inactive)"},
      {"compound": "Cc1cccc(NC(=O)CN2CCN(C(=O)CN3C(=O)NC4(CC(C)CC(C)(C)C4)C3=O)CC2)c1C", "note": "(centres undefined)", "activity change, negative = cytotoxicity": "-20.4% (inactive)"},
      {"compound": "COc1ccc(S(=O)(=O)N2CC[C@@H]3[C@@H](CO)N(C)c4ccc(-c5ccc(F)cc5)cc4[C@@H]32)cc1", "activity change, negative = cytotoxicity": "10.9% (inactive)"},
      {"compound": "CCOc1ccc2c(c1)C(C)=CC(C)(C)N2S(=O)(=O)c1ccc(F)cc1", "activity change, negative = cytotoxicity": "-15.7% (inactive)"},
      {"compound": "COc1ccc2c(c1)C(O)C(CO)C(C(=O)O)C2", "note": "(centres undefined)", "activity change, negative = cytotoxicity": "-0.564% (inactive)"},
      {"compound": "O=C(Cc1ccccn1)NCC[C@H]1CC[C@H](NC(=O)Nc2ccc(C(F)(F)F)cc2)[C@H](CO)O1", "activity change, negative = cytotoxicity": "4.87% (inactive)"},
      {"compound": "Fc1ccc2nc(C3CCN(Cc4nc(CC5CC5)no4)CC3)[nH]c2c1", "activity change, negative = cytotoxicity": "-1.48% (inactive)"},
      {"compound": "N#C/C(=C(/O)c1ccc(Br)s1)c1nc2ccccc2[nH]1", "activity change, negative = cytotoxicity": "-19.7% (inactive)"},
      {"compound": "Cc1cc2oc(C(=O)NCCc3ccc(S(N)(=O)=O)cc3)c(C)c2cc1C", "activity change, negative = cytotoxicity": "-9.06% (inactive)"},
      {"compound": "CCOC(=O)N1CCN(S(=O)(=O)c2ccc3c(c2)C(C)C(=O)N3)CC1", "note": "(centres undefined)", "activity change, negative = cytotoxicity": "-13% (inactive)"},
      {"compound": "COc1ccccc1C1CC(=O)Nc2cc3c(cc21)OCCO3", "note": "(centres undefined)", "activity change, negative = cytotoxicity": "5.01% (inactive)"},
      {"compound": "CCOc1ccccc1NC(=O)CC1SC(=N)N(c2ccccc2)C1=O", "note": "(centres undefined)", "activity change, negative = cytotoxicity": "-1.66% (inactive)"},
      {"compound": "O=S1(=O)c2ccc(Br)cc2N2CCC[C@H]2CN1Cc1ccccc1", "activity change, negative = cytotoxicity": "-13.4% (inactive)"},
      {"compound": "O=C(CC1Sc2ccccc2NC1=O)NNc1cccc(Cl)c1Cl", "note": "(centres undefined)", "activity change, negative = cytotoxicity": "-13.7% (inactive)"},
      {"compound": "CC(=O)OC1CCC2(C)C(=CCC3C2CCC2(C)C3CC3ON=C(C)C32)C1", "note": "(centres undefined)", "activity change, negative = cytotoxicity": "-4.59% (inactive)"},
      {"compound": "Cc1ccc(S(=O)(=O)N2C[C@H]3[C@H]4C(=O)N(C)C(=O)[C@H]4CC(=O)[C@H]3[C@@H]2c2ccccc2F)cc1", "activity change, negative = cytotoxicity": "11.8% (inactive)"},
      {"compound": "CCCNC(=O)N1C[C@@H]2[C@H](c3ccccc31)[C@H](CO)N2Cc1ccc(OC)cc1", "activity change, negative = cytotoxicity": "-1.83% (inactive)"},
      {"compound": "NS(=O)(=O)c1cc(Cl)c(Cl)c(S(N)(=O)=O)c1", "activity change, negative = cytotoxicity": "-6.58% (inactive)"},
      {"compound": "COc1ccc(CC(=O)NC(c2ccccc2)c2ccc(C)cc2)c(OC)c1", "note": "(centres undefined)", "activity change, negative = cytotoxicity": "15.1% (inactive)"},
      {"compound": "CC(C)NC(=O)NC(=O)COC(=O)c1ccc(S(=O)(=O)Nc2ccccc2)cc1", "activity change, negative = cytotoxicity": "-0.043% (inactive)"},
      {"compound": "Cc1cc(-c2ccccc2)nc(N(C)NC(=O)C2CC2)c1S(C)(=O)=O", "activity change, negative = cytotoxicity": "-8.74% (inactive)"},
      {"compound": "CCc1cccc(NC(=O)COC(=O)c2cc([N+](=O)[O-])ccc2N2CCOCC2)c1", "activity change, negative = cytotoxicity": "-15.3% (inactive)"},
      {"compound": "O=C(COC(=O)c1cc([N+](=O)[O-])ccc1N1CCOCC1)Nc1c(Cl)cccc1Cl", "activity change, negative = cytotoxicity": "-4.02% (inactive)"},
      {"compound": "COc1ccc(C(=O)c2cc([N+](=O)[O-])ccc2N2CCN(C)CC2)cc1", "activity change, negative = cytotoxicity": "-26.3% (inactive)"},
      {"compound": "C[C@@H]1CN([C@H](C)CO)S(=O)(=O)c2ccc(/C=C/c3ccccc3)cc2O[C@H]1CN(C)C(=O)NC1CCCCC1", "activity change, negative = cytotoxicity": "-16.1% (inactive)"},
      {"compound": "COc1cccc(/C=N/NC(=O)C(=O)N/N=C/c2cccc(OC)c2O)c1O", "activity change, negative = cytotoxicity": "10.6% [at 8 µM] (inactive)"},
      {"compound": "C#CCN(C)CCCOc1ccc(Cl)cc1Cl", "activity change, negative = cytotoxicity": "-3.84% (inactive)"},
      {"compound": "CC(C)Nc1nc(Nc2ccc(C#N)cc2)c2sccc2n1", "activity change, negative = cytotoxicity": "-26.4% (inactive)"},
      {"compound": "CCCCNc1cc(C(=O)O)cc(S(N)(=O)=O)c1Oc1ccccc1", "activity change, negative = cytotoxicity": "1.62% (inactive)"},
      {"compound": "CC[N+]1(CC)CC2=Cc3ccccc3CC2C1", "note": "(centres undefined)", "activity change, negative = cytotoxicity": "-11.6% (inactive)"},
      {"compound": "Cc1ccc2c(CN3CCN(S(=O)(=O)c4ccc(Cl)cc4)CC3)cc(=O)oc2c1C", "activity change, negative = cytotoxicity": "-1.82% (inactive)"},
      {"compound": "C#Cc1ccc(NC(=O)C2(C)CCN2C(=O)c2cc(C)n(C)n2)cc1", "note": "(centres undefined)", "activity change, negative = cytotoxicity": "-2.6% (inactive)"},
      {"compound": "CCN1C(=O)c2cccc3c(N)ccc(c23)C1=O", "activity change, negative = cytotoxicity": "-13.8% (inactive)"},
      {"compound": "Cn1c(NCc2ccccc2F)nc2cc(-c3ccsc3)sc2c1=O", "activity change, negative = cytotoxicity": "-4% (inactive)"},
      {"compound": "Cc1cc2oc(=O)cc(-c3ccccc3)c2c(C)c1-c1ccc(O)cc1", "activity change, negative = cytotoxicity": "-5.01% (inactive)"},
      {"compound": "Nc1ccc(-c2c3ccc(=O)cc-3oc3cc(O)ccc23)cc1C(=O)O", "activity change, negative = cytotoxicity": "-5.54% (inactive)"},
      {"compound": "COC(=O)CNc1cc(S(=O)(=O)N2CCCCC2)ccc1Oc1ccc(C(=O)OC)cc1", "activity change, negative = cytotoxicity": "11.2% (inactive)"},
      {"compound": "COc1ccccc1CNC(=O)Cn1cnnn1", "activity change, negative = cytotoxicity": "-10.7% (inactive)"},
      {"compound": "COc1ccc(NC(=O)C(CC(=O)O)Cc2ccc(Cl)cc2)cc1", "note": "(centres undefined)", "activity change, negative = cytotoxicity": "12.9% (inactive)"}
    ]}
  ]
}
